Measured values: PubChem BioAssay (NCI)
This is part of a sample that, as a whole, favours compounds with a hit. Of some 79,000 tested, about 15% had one in any assay. Active and inactive are the calls of the source. Cut-off read from the data, not from the text of the source: active = growth inhibition above about 70%; inactive = the rest.

How the values were obtained:
[1] = NCI Yeast Anticancer Drug Screen. Data for the rad50 strain (AID 155);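 note: 0% = growth of vehicle-only cultures of the same strain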; conditions: S. cerevisiae rad50 strain growth inhibition; at 50.0 µM; active compounds read high
Method in brief: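 A DNA repair-deficient yeast mutant serves as the test organism; compound-induced growth inhibition is calculated against vehicle-treated cells.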

[2] = NCI Yeast Anticancer Drug Screen. Data for the mec2-1 strain (AID 157); conditions: S. cerevisiae mec2-1 strain, at 50.0 µM, active compounds read high
Method in brief: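 Mutant yeast (mec2-1) grown with compound; growth inhibition relative to vehicle control reported.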

[3] = NCI Yeast Anticancer Drug Screen. Data for the sgs1 mgt1 strain (AID 161);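 note: 0% = growth of cultures given vehicle only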; conditions: S. cerevisiae sgs1 mgt1 strain, at 50.0 µM, active compounds read high
Method in brief: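 Compounds are added to genetically altered yeast, and growth is compared with cultures given vehicle alone to give percent inhibition.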

[4] = NCI Yeast Anticancer Drug Screen. Data for the cln2 rad14 strain (AID 165);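 note: 0% = growth equal to vehicle treated cultures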; conditions: S. cerevisiae cln2 rad14 strain, at 50.0 µM, active compounds read high
Method in brief: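 Readout is yeast growth inhibition versus vehicle-treated controls, using a strain with cln2 and rad14 alterations exposed to compound.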

[5] = NCI Yeast Anticancer Drug Screen. Data for the bub3 strain (AID 167); conditions: S. cerevisiae bub3 mutant strain, at 50.0 µM, active compounds read high
Method in brief: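 Inhibition values come from growth of compound-treated mutant yeast normalised to vehicle-treated controls.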

[6] = NCI Yeast Anticancer Drug Screen. Data for the mlh1 rad18 strain (AID 175); conditions: S. cerevisiae mlh1 rad18 strain growth inhibition; at 50.0 µM; active compounds read high
Method in brief: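 Genetically defined yeast (DNA repair-deficient) exposed to compounds; growth inhibition determined relative to vehicle.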

Measured: growth inhibition

COc1ccc(NC(=O)NCc2cccc(Cl)c2)cc1
inactive: [1] 2.6% | [2] 35.4% | [3] 32% | [4] -8.4% | [5] -9.15% | [6] 44.1%

CC1(C)C2CCC(=O)C1C(OCc1ccccc1)C2 (stereo not drawn)
inactive: [1] -22.1% | [2] 15.7% | [3] -21.1% | [4] -0.85% | [5] -11.6% | [6] -47.4%

O=[N+]([O-])c1nccn1CCCl
inactive: [1] 20.1% | [2] -3.75% | [3] 2.35% | [4] -26.1% | [5] -9.85% | [6] -1.7%

Cc1cc2nc(C(C)C(=O)c3ccc(Cl)cc3)c(=O)[nH]c2cc1C (stereo not drawn)
inactive: [1] -12.1% | [2] -12.7% | [3] -0.9% | [4] 0.5% | [5] -24.4% | [6] -3.9%

CCC(/C=C/c1ccccc1)=N\NC(=O)c1ccc(C)cc1
inactive: [1] 9.4% | [2] 10.7% | [3] 11.7% | [4] -4.05% | [5] 15.5% | [6] 5.25%

CCC(c1ccccc1)c1cc(C(C)(C)C)cc(C(C)(C)C)c1O (stereo not drawn)
inactive: [1] 31.9% | [2] -36% | [3] -15.4% | [4] -2.25% | [5] 25.4% | [6] 0.95%

Cc1ccc([N+](=O)[O-])cc1NC(=O)COc1ccc(Cl)cc1Cl
inactive: [1] 6.25% | [2] 0.55% | [3] 13.5% | [4] 10.2% | [5] 1.85% | [6] 1.15%

CN(C)C=Nc1cccc2c1NSN2
inactive: [1] 5.5% | [2] -6.4% | [3] -1.35% | [4] 29.1% | [5] 13.4% | [6] 33.1%

Nc1nnc(-c2cccc(-c3nnc(N)o3)c2)o1
inactive: [1] -13.5% | [2] -24.6% | [3] -9.8% | [4] -41.4% | [5] -6.5% | [6] -15.1%

O=C1NC(=O)C(=Nc2cccc3c(=O)[nH][nH]c(=O)c23)C(c2nc3ccccc3s2)C1=O (stereo not drawn)
inactive: [1] 20.2% | [2] -9.7% | [3] -12.8% | [4] 8.7% | [5] -3.05% | [6] 4.7%

CC(C)(C)OC(=O)CNC(=O)C(CSC(c1ccccc1)(c1ccccc1)c1ccccc1)N1C(=O)c2ccccc2C1=O (stereo not drawn)
active: [5] 73.6%
inactive: [1] 45.9% | [2] 32.5% | [3] 46.2% | [4] 31.9% | [6] 49.5%

Cc1ccc(C)c(OC(=O)NC2CCCCC2)c1
inactive: [1] -4.9% | [2] -15.1% | [3] -15.1% | [4] -57.6% | [5] 0% | [6] -19.9%

Cc1ccccc1C(c1ccccc1C)C(CC(=O)O)CC(=O)O
inactive: [1] 11.7% | [2] 14.2% | [3] 10.6% | [4] -102% | [5] 5.05% | [6] -2.6%

Cc1ccccc1C(C#N)/C(=N/NC(=O)C(=O)NN)C(=O)Nc1cccc(C(F)(F)F)c1 (stereo not drawn)
inactive: [1] 34.1% | [2] 10.9% | [3] 14.2% | [4] 23.1% | [5] 0.25% | [6] 21.8%

CC(C)C(=O)C(C)(C)CCc1ccccn1
inactive: [1] -23.4% | [2] -24.8% | [3] -28.6% | [4] -15.8% | [5] -12.2% | [6] -8.35%

O=c1c(C(c2ccc(Cl)cc2)c2c(O)c3ccccc3n(-c3ccccc3)c2=O)c(O)c2ccccc2n1-c1ccccc1
inactive: [1] -12.9% | [2] -0.65% | [3] -9.95% | [4] -12.4% | [5] -0.8% | [6] -3.4%

COc1ccc(Cc2cn(C)cc(Cc3ccc(OC)cc3)c2=O)cc1
inactive: [1] 4.7% | [2] 0.8% | [3] 7.15% | [4] -7.45% | [5] -1.2% | [6] -4.45%

N#Cc1sc2c(c1O)c(=O)n(-c1ccccc1)c(=S)n2-c1ccccc1
inactive: [1] -40.9% | [2] -36.9% | [3] -37.3% | [4] -23.1% | [5] -54.9% | [6] -47.8%

CCC1=NCCO1
inactive: [1] 5.85% | [2] 0.25% | [3] -2.1% | [4] 4% | [5] 28.1% | [6] -11.7%

Cc1ccc(N2P(N(C)C)N(c3ccc(C)cc3)P2(=O)N(C)C)cc1 (stereo not drawn)
inactive: [1] 12.4% | [2] 22.4% | [3] 9.45% | [4] -5.6% | [5] 3.6% | [6] 6.4%

Oc1c(Br)cc(Br)cc1/C=C/NC(=S)NC1CC2CC1C1C=CCC21 (stereo not drawn)
inactive: [1] 28.2% | [2] 32.1% | [3] 10.6% | [4] -6.15% | [5] 5.15% | [6] 55.9%

NC(=O)Nc1ccccc1
inactive: [1] 11.4% | [2] -8.6% | [3] -7.55% | [4] -34.5% | [5] -5.2% | [6] 14.2%

COc1ccc2c(ccc3nc(C)[nH]c(=O)c32)c1
inactive: [1] 5.3% | [2] -5.35% | [3] 2.95% | [4] -30.2% | [5] -10.6% | [6] -6.3%

COc1ccc(C(=O)N/N=C/c2ccccc2OC)cc1
inactive: [1] -3.1% | [2] 31% | [3] 25.4% | [4] -10.6% | [5] 27.9% | [6] 32%

CC1(C)c2ccccc2C(=O)c2ccccc21
inactive: [1] 8.1% | [2] 6.65% | [3] 2.6% | [4] -4.6% | [5] -2.75% | [6] 5.45%

CC(NC(C)c1ccccc1)c1ccccc1 (stereo not drawn)
inactive: [1] 6.05% | [2] 0.05% | [3] -5.6% | [4] -7.3% | [5] 3.3% | [6] -1.35%

COc1c(OC(C)=O)c(OC(C)=O)cc2c1-c1ccc(OC)c(=O)cc1C(NC(C)=O)CC2 (stereo not drawn)
inactive: [1] 1.65% | [2] -1.35% | [3] 15.8% | [4] 1.35% | [5] -33.3% | [6] 8.35%

CCCC(=O)OC1=CC(=O)c2ccccc2C1=O
inactive: [1] 22.9% | [2] 16.6% | [3] 29.1% | [4] 26.5% | [5] -10.2% | [6] 6.3%

CC1=CC2(C)OC3C(=O)N(c4ccc(Cl)cc4)C(=O)C3C2N=C1 (stereo not drawn)
inactive: [1] -7.65% | [2] -22.9% | [3] -24% | [4] 9.6% | [5] -20.1% | [6] -3.35%

O=C(O)c1c2ccccc2nc2c1sc1ccccc12
inactive: [1] -17.9% | [2] -8% | [3] -3.05% | [4] -63.6% | [5] -1.45% | [6] -7.85%

COc1ccc(CNc2ncccn2)cc1
inactive: [1] 14.1% | [2] -23.7% | [3] 0.7% | [4] 9.5% | [5] -12% | [6] 13.5%

COc1ccc(C2c3cc4c(cc3OC(C)(OC)C2C)OCO4)c(OC)c1 (stereo not drawn)
inactive: [1] 5.25% | [2] 26.2% | [3] 32.6% | [4] -47.2% | [5] -5.85% | [6] 21%

COC(=O)[C@H](Cc1c[nH]c2ccccc12)NP(=O)(O)OCC1C=CC(n2cc(C)c(=O)[nH]c2=O)O1 (stereo partly drawn)
inactive: [1] -8.5% | [2] -7.75% | [3] -9.6% | [4] 6.8% | [5] -13.1% | [6] -49.7%

CC[N+](C)(CC)c1cccc(OC(=O)N2CCCCC2)c1
inactive: [1] 7.8% | [2] 3.45% | [3] 16.4% | [4] 0.2% | [5] -4.75% | [6] -16.9%

COc1ccc(C2C(=O)C(Cl)N2Nc2nc(C)cc(=O)[nH]2)cc1OC (stereo not drawn)
inactive: [1] 1.45% | [2] -18.9% | [3] 4.2% | [4] -2.3% | [5] -27.9% | [6] -15.8%

O=C(O)C12CCCCC1CCCC2 (stereo not drawn)
inactive: [1] 11.4% | [2] 31.2% | [3] -6.25% | [4] 26.1% | [5] -0.75% | [6] 10.7%

Nc1nc(Cc2ccccc2)cs1
inactive: [1] 24.7% | [2] 24.7% | [3] 16.1% | [4] 7.5% | [5] 3.35% | [6] 12.6%

CC1=C/C(=C(/c2cccc(S(=O)(=O)O)c2)c2cc(C)c(O)c(C(=O)O)c2)C=C(C(=O)O)C1=O
inactive: [1] 4.4% | [2] -21.8% | [3] -3.7% | [4] 25.2% | [5] -3.7% | [6] 9.05%
